Assay outcomes: PubChem BioAssay, National Center for Advancing Translational Sciences (NCATS)
S-ASM inh: Inhibitors of Secretory Acid Sphingomyelinase (S-ASM): qHTS; actives 0.006% (n = 340,000); Potency, µM (doses to about 57.5 µM), for the others: top-dose activity change, negative = inhibition, actives largely listed as inhibitors; placental ASM, HMU-PC fluorogenic substrate, 60 min; AID 504937, 2011; further: potency means the concentration at half of the fitted maximal effect
Target sequence (P17405 47-631 limits assumed): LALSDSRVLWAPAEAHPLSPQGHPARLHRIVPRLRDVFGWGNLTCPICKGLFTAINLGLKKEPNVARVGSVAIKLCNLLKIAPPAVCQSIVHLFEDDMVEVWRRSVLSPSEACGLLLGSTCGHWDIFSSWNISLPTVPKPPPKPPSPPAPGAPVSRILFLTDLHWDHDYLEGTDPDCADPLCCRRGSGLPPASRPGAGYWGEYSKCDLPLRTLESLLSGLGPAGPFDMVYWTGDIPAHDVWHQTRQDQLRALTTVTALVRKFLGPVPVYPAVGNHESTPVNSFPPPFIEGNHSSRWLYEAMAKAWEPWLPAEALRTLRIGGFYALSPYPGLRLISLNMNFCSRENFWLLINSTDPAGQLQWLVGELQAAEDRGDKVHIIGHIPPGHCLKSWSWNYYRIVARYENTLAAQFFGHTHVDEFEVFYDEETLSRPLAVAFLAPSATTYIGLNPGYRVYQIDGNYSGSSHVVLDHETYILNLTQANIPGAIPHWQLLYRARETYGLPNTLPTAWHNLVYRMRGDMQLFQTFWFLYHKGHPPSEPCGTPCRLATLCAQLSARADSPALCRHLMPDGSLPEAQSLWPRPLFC
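HMU-PC0 cleavage (9 uM final) by human placental ASM, 60 min at 37 °C following 10 min compound exposure at RT; stopped at pH 10, fluorescence Ex 386/Em 447 nm.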
TDP1 cell noCPT: qHTS for Inhibitors of human tyrosyl-DNA phosphodiesterase 1 (TDP1): qHTS in cells in absence of CPT; DT40 Tdp1-/- hTDP1 cells, no CPT, ATP luminescence, 48 h; Potency, µM (highest dose often 46.2 µM), for the others: at the top dose activity change, negative = growth inhibition, hits mostly inhibitors; actives 15% (n = 420,000); AID 686978, 2013; further: potency means the concentration at half of the fitted maximal effect; on the % scale 0 is the no-effect control and ±100 the full control effect; nearly all actives have a fitted effect of over 55% in size
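A cellular qHTS used chicken DT40 cells lacking endogenous Tdp1 but carrying stably transfected human TDP1. Compounds were applied without camptothecin, and cell growth kinetics were judged by ATP-dependent luminescence after ≥48 hr.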
IL-1B inflam inh: qHTS for Inhibitors of Inflammasome Signaling: IL-1-beta AlphaLISA Primary Screen; THP-1 LPS/ATP IL-1B secretion, AlphaLISA, 16 h; active compounds read low; actives 4.7% (n = 360,000); activity change, % at 57.5 µM; in the data active means activity change below about -50%; inconclusive means mostly about -30% to -49%; further: on the % scale 0 is the no-effect control and ±100 the full control effect
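Secreted IL-1B measured by AlphaLISA bead assay after 16 h compound exposure of THP-1 cells; compounds (final up to 57.5 uM) added 1 h before LPS (250 ng/mL) and ATP (1.25 mM) stimulation; lower signal means less secretion.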
TDP1 cell CPT: qHTS for Inhibitors of human tyrosyl-DNA phosphodiesterase 1 (TDP1): qHTS in cells in presence of CPT | chicken DT40 Tdp1-/-;hTDP1 cells + 20 nM CPT, ATP luminescence, 48 h | Potency, µM (series often up to 46.2 µM), for the others: at the highest dose activity change, negative = growth inhibition, usual class: inhibitors | actives 12% (n = 420,000) | AID 686979, 2013; further: potency means the concentration at half of the fitted maximal effect; on the % scale 0 is the no-effect control and ±100 the full control effect; nearly all actives have a fitted effect of over 55% in size
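Chicken DT40 Tdp1-/- cells stably complemented with human TDP1 were seeded at 400 cells/well in medium containing 20 nM camptothecin, exposed to pin-transferred compounds, and grown at 37 °C for at least 48 hr. Viability was read as ATP luminescence.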
HepG2 viability: qHTS for Inhibitors of TGF-b: Cytotox Counterscreen | HepG2 CAGA-GFP viability, ATP luminescence, 18 h | Potency, µM (series often up to 46.1 µM), for inactives: top-dose activity change, negative = cytotoxicity, usual class: cytotoxic | actives 0.76% (n = 410,000) | AID 588856, 2011; further: potency means the concentration at half of the fitted maximal effect
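HepG2 CAGA-GFP cells (1000/well, DMEM with 1% FBS) received compound, then TGF-beta at 500 pg/mL final, and were incubated 18 hours at 37 degrees C. Viability was read by CellTiter-Glo luminescence. Media-only wells were set as complete cell-killing and DMSO as no toxicity.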
TGFb inhibitor: qHTS for Inhibitors of TGF-b. actives 1.2% (n = 410,000). HepG2 CAGA-GFP TGF-b/SMAD3 reporter, GFP fluorescence, 18 h; TGF-beta stimulated, 500 pg/mL final. AID 588855, 2011. Potency, µM (titrated, usually from 46.1 µM), for inactives: at the highest dose activity, negative = inhibition, hits mostly inhibitors; further: potency means the concentration at half of the fitted maximal effect; on the % scale 0 is the no-effect control and ±100 the full control effect; nearly all actives have a fitted effect of over 65% in size
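Inhibition of TGF-beta-driven CAGA-GFP reporter expression in HEPG2 cells is measured by cellular GFP fluorescence after 18 h stimulation with 500 pg/mL recombinant TGF-beta in 1% FBS medium at 37 degrees C.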
The depositor's hits bear a star; i = inactive; ? = inconclusive; . = no result shown; ! = repeats disagree. Sampled rows, rich in hits. Any-hit rate of the full collection: about 19%. Unless noted, the call rests on the fitted dose curve; in most records, active means well fitted curve in the direction sought with a large enough effect; inconclusive means small, poorly fitted or top-dose-only effect, or another doubt; inactive means no such curve, though single readings can be large; an effect the other way counts as inactive or inconclusive.

SMILES	S-ASM inh	TDP1 cell noCPT	IL-1B inflam inh	TDP1 cell CPT	HepG2 viability	TGFb inhibitor
Cc1ccc(OCC(=O)Nc2ccc3c(c2)nc(CCN2CCN(C)CC2)n3C)cc1	5.6%	?	23.0	?	-7.3%	-2.0%
Clc1ccccc1OCCCCN1CCCCC1	-0.2%	3.1%	-7.8	0.5%	-26.7%	-2.7%
COc1cc(/C=C/c2ccc3cccc(O)c3n2)cc(OC)c1OC	2.6%	?	-102.2*	?	-13.3%	?
COc1ccccc1C(=O)Nc1c(C(=O)Nc2cc(Cl)ccc2C)sc2nc(C)cc(C)c12	.	.	.	.	-10.6%	-17.8%
CC1(C)CN(C(=S)Nc2ccc(F)cc2F)C1=O	3.1%	14.7%	-11.8	2.3%	-0.4%	0.9%
CC(=O)Cn1ncc(Br)c(Br)c1=O	0.2%	5.17µM*	-95.5*	5.8µM*	-12.1%	?
Cn1c(C(=O)NCc2ccc(F)cc2)cc2cc(S(=O)(=O)N3CCCCC3)ccc21	.	11.6µM*	.	23.1µM*	6.5%	35.6%
COc1cc(NS(=O)(=O)c2ccc(N/C=C\C(=O)c3ccc(C)cc3)cc2)nc(OC)n1	140.7%	20.6µM*	0.0	11.6µM*	-7.6%	?
Cc1cc(N2CCCC2=O)ccc1S(=O)(=O)NCCOc1ccccc1	0.5%	14.6µM*	20.0	18.4µM*	-3.2%	1.0%
Cc1cc(C=O)c(C)n1-c1ccc(NC2CCCC2)c([N+](=O)[O-])c1	-13.8%	18.4µM*	-82.4*	?	2.9%	-28.2%
COc1cc(/C=C/c2ccc3cccc(O)c3n2)cc(Cl)c1OC	-4.2%	4.11µM*	-93.3*	4.11µM*	-32.2%	?
O=C(NCCc1cccs1)c1ccc(CS(=O)Cc2cccc(Cl)c2)o1 (stereo not drawn)	.	?	0.0	2.2%	-1.3%	0.8%
O=C(Nc1ccc(F)c(Cl)c1)C1Cc2ccccc2CN1S(=O)(=O)c1ccc(F)cc1 (stereo not drawn)	.	?	.	?	-26.3%	.
COc1ccc(S(=O)(=O)NCCS(=O)(=O)N2CCN(c3ccccc3F)CC2)cc1	.	?	.	?	-22.8%	?
O=C(NCCOc1ccccc1)[C@@H]1CCCN1C(=O)c1cccs1	6.2%	-20.0%	11.5	-27.0%	-2.7%	-0.2%
NC(=O)CN1CCN(c2cccc(Cl)c2)CC1	-0.6%	-10.1%	-8.2	0.1%	9.0%	6.3%
COc1cc(C2c3[nH]c4ccccc4c3C[C@H]3C(=O)N(C4CC4)CC(=O)N23)ccc1OC(C)C (stereo partly drawn)	-3.4%	-25.2%	?	?	3.3%	7.0%
CCc1cccc(C)c1NC(=O)CSc1nc2ccccc2nc1Cc1ccccc1	.	16.4µM*	.	?	-9.5%	?
O=C(O)CSc1nnc(-c2ccc(Cl)cc2Cl)n1-c1ccc(Br)cc1	10.5%	-3.0%	7.4	-5.7%	1.9%	1.4%
COc1ccc(OC)c(CCNC(=O)CN2C(=O)COc3ccc(S(=O)(=O)N4CCC(C)CC4)cc32)c1	.	.	.	.	-28.2%	?
COc1ccccc1NC(=O)C(=O)NCC1COc2ccccc2O1 (stereo not drawn)	-1.3%	0.562µM*	-5.1	-7.1%	-24.2%	-27.0%
CC(C)Oc1cc(F)ccc1-c1cc(C(=O)NCc2ccccc2)[nH]n1	.	-31.9%	-26.0	-1.1%	-29.4%	-4.7%
CCOc1ccc(-c2csc(/C(C#N)=C\c3ccc(O)c([N+](=O)[O-])c3)n2)cc1	-16.6%	4.61µM*	-6.2	3.66µM*	-6.7%	5.01µM*
CC1CC(C)CN(S(=O)(=O)N2CCCC(C(=O)NCCc3ccccc3)C2)C1 (stereo not drawn)	-1.4%	-3.9%	21.4	-14.2%	-16.7%	4.5%
Cc1cc(OCCn2c(CCNC(=O)C3CCCCC3)nc3ccccc32)ccc1Cl	.	?	.	?	-10.3%	-5.1%
SMILES	S-ASM inh	TDP1 cell noCPT	IL-1B inflam inh	TDP1 cell CPT	HepG2 viability	TGFb inhibitor
CCc1cccc(CC)c1NC(=S)NCCc1c(C)[nH]c2ccccc12	-8.5%	?	-20.8	?	-24.2%	?
N#CCCN(C(=O)COC(=O)C1CCN(S(=O)(=O)c2cccs2)CC1)c1ccccc1	4.3%	2.6%	41.7	2.0%	1.4%	6.1%
CSc1ccc(CNC(=O)c2cc3cc(S(=O)(=O)N4CCCCC4)ccc3n2C)cc1	.	?	.	-20.2%	-10.6%	0.0%
COc1ccc(CN2CCOc3c(cc(-c4cccc(OC)n4)cc3OC)C2)c(O)c1	.	-0.7%	.	-3.7%	.	.
CC(=O)c1cc(NC(=O)c2ccc(C)cc2)c(=O)oc1/C=C/N(C)C	-20.7%	-24.2%	-0.2	-14.6%	-7.3%	90.3%
Cc1cc(C)n(CC(=O)NNC(=O)c2cccc(C(F)(F)F)c2)n1	-0.4%	15.1%	2.0	-13.9%	-0.1%	0.1%
COc1ccc(CN2CCC[C@]3(N[C@H](c4ccc(OC)cc4)[C@@H]4C(=O)N(Cc5ccccc5)C(=O)[C@@H]43)C2=O)cc1	.	16.4µM*	-7.0	20.6µM*	-15.2%	2.7%
O=C(C1CCN(S(=O)(=O)c2ccccc2)CC1)N1CCCCCC1	-1.0%	2.3%	0.0	9.8%	-19.1%	-8.9%
O=C(OCCOc1ccc(Cl)cc1)c1cc(S(=O)(=O)N2CCCCC2)ccc1N1CCOCC1	-2.1%	?	12.1	13µM*	-20.4%	?
Cc1ccc(C(=O)NC(=S)N2CCN(c3ccc([N+](=O)[O-])cc3)CC2)cc1	-6.5%	25.9µM*	-2.3	?	-0.7%	0.0%
Cc1cc(C)n(-c2nc3ccccc3c(=O)n2OCC(=O)OCc2ccccc2)n1	-3.2%	5.8µM*	73.4	5.8µM*	-12.2%	-26.9%
O=C(C(c1ccccc1)N1CCOCC1)N1CCOCC1 (stereo not drawn)	4.4%	?	27.4	-17.4%	-8.9%	10.4%
Cc1ccc(S(=O)(=O)NNC(=O)c2ccc(C(=O)N(c3ccccc3)c3ccccc3)cc2)cc1	.	11.2µM*	.	15.8µM*	-16.7%	-22.5%
O=C(Cn1cc(S(=O)(=O)c2ccc(Cl)cc2)c(=O)c2ccccc21)Nc1ccc2c(c1)OCO2	.	?	.	-27.7%	-24.1%	?
